Structures can show the parent of a compound that is named as a salt. ± gives the uncertainty stated by the source.

This assay deals with NCC-PMP1-C1. As to the kind of experiment: cell viability relative to DMSO control; higher = less growth inhibition. The settings on record: 10 µM; 72 h. As to the method:
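NCC-PMP1-C1 pseudomyxoma peritonei cells were seeded in 384-well plates coated with Matrigel and MEF (1e4 cells). Viability was read after 72 h by CCK-8 and expressed as % of the DMSO control, mean ± SD of duplicates.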
Broadly, the cell viability is a read-out of living cells in per cent, often relative to untreated cells. In the case of `Nc1nc(Cl)nc2c1ncn2[C@H]1C[C@H](O)[C@@H](CO)O1` [Cladribine], the cell viability is 97.8 ± 1.1%. As for `C=CC[C@@H]1/C=C(\C)C[C@H](C)C[C@H](OC)[C@H]2O[C@@](O)(C(=O)C(=O)N3CCCC[C@H]3C(=O)O[C@H](/C(C)=C/[C@@H]3CC[C@@H](O)[C@H](OC)C3)[C@H](C)[C@@H](O)CC1=O)[C@H](C)C[C@@H]2OC` [Tacrolimus (FK506)], the cell viability was 2.67 ± 1%.

In the case of `CC[C@H](Nc1ncnc2[nH]cnc12)c1nc2cccc(F)c2c(=O)n1-c1ccccc1` [CAL-101 (Idelalisib, GS-1101)], the cell viability turned out to be 73.5 ± 9.8%. Then `O=C(O)C1(C(=O)O)CCC1.[NH2-].[NH2-].[Pt+2]` [Carboplatin], with 61.9 ± 9.4%; and `C[C@]1(O)C[C@@H](c2nc(-c3ccc4ccc(-c5ccccc5)nc4c3)c3c(N)nccn32)C1` [Linsitinib (OSI-906)], with 58.9 ± 2.1%; and `C=C1c2cccc(O)c2C(O)=C2C(=O)[C@]3(O)C(O)=C(C(N)=O)C(=O)[C@@H](N(C)C)[C@@H]3[C@@H](O)[C@H]12` [Methacycline HCl], with 108.4 ± 0.2%.

`C[C@@]12C[C@@]3(O)O[C@@H](O1)[C@]1(COC(=O)c4ccccc4)[C@H]3C[C@@]12O[C@@H]1O[C@H](CO)[C@@H](O)[C@H](O)[C@H]1O` [Paeoniflorin]: the cell viability is 78.6 ± 9%. Then `CC(C)(OCc1nn(Cc2ccccc2)c2ccccc12)C(=O)O` [Bindarit], with 104 ± 7.1%; and `N#Cc1ccc(C(c2ccc(C#N)cc2)n2cncn2)cc1` [Letrozole], with 129 ± 29%.

`Nc1cccc2c1CN(C1CCC(=O)NC1=O)C2=O` (stereo unspecified) [Lenalidomide]: the cell viability came to 106 ± 3.2%. Turning to `O=C(CCBr)N1CCN(C(=O)CCBr)CC1` [Pipobroman-D8], the cell viability was found to be 84 ± 7.7%. Then `CC[C@@H]1/C=C(\C)C[C@H](C)C[C@H](OC)[C@H]2O[C@@](O)(C(=O)C(=O)N3CCCC[C@H]3C(=O)O[C@H](/C(C)=C/[C@@H]3CC[C@H](Cl)[C@H](OC)C3)[C@H](C)[C@@H](O)CC1=O)[C@H](C)C[C@@H]2OC` [Pimecrolimus], with 78.1 ± 5.1%; and `C#Cc1cccc(Nc2ncnc3cc(OCCOC)c(OCCO)cc23)c1`, with 49.1 ± 7.9%. For `COc1cc2ncnc(Nc3ccc(F)c(Cl)c3)c2cc1NC(=O)/C=C/CN1CCCCC1`, the cell viability is 68.1 ± 1.6%. With `CCCCCCNC(=O)n1cc(F)c(=O)[nH]c1=O` [Carmofur], the cell viability was 96.6 ± 12%. Turning to `CC(C)(C)c1cc(NC(=O)Nc2ccc(-c3cn4c(n3)sc3cc(OCCN5CCOCC5)ccc34)cc2)no1` [Quizartinib (AC220)], the cell viability was determined as 78.9%.

As to `CC(=O)O[C@@]12CO[C@@H]1C[C@H](O)[C@@]1(C)C(=O)[C@H](O)C3=C(C)[C@@H](OC(=O)[C@H](O)[C@@H](NC(=O)OC(C)(C)C)c4ccccc4)C[C@@](O)([C@@H](OC(=O)c4ccccc4)[C@H]21)C3(C)C` [Docetaxel], the cell viability was determined as 72.1 ± 2.1%. Then `C=CC(=O)Nc1cccc(Nc2nc(Nc3ccc(N4CCN(C(C)=O)CC4)cc3OC)ncc2C(F)(F)F)c1` [Rociletinib (CO-1686, AVL-301)], with 57.8 ± 3.1%; and `CO[C@H]1C[C@@H]2CC[C@@H](C)[C@@](O)(O2)C(=O)C(=O)N2CCCC[C@H]2C(=O)O[C@H]([C@H](C)C[C@@H]2CC[C@@H](OC(=O)C(C)(CO)CO)[C@H](OC)C2)CC(=O)[C@H](C)/C=C(\C)[C@@H](O)[C@@H](OC)C(=O)[C@H](C)C[C@H](C)/C=C/C=C/C=C/1C`, with 155 ± 67%; and `CC1=C(/C=C/C(C)=C/C=C/C(C)=C/C(=O)O)C(C)(C)CCC1` [Tretinoin], with 129 ± 16%.

`S=c1[nH]cnc2nc[nH]c12` [Mercaptopurine (6-MP)]: the cell viability was -6.45%. On to `C/C(=C\c1csc(C)n1)[C@@H]1C[C@@H]2O[C@]2(C)CCC[C@H](C)[C@H](O)[C@@H](C)C(=O)C(C)(C)[C@@H](O)CC(=O)N1`, for which the cell viability came to 73.7 ± 4.9%. Turning to `O=C1CCC(N2C(=O)c3ccccc3C2=O)C(=O)N1` (stereo unspecified) [Thalidomide], the cell viability stood at 110 ± 6.2%. As to `CN(C)C/C=C/C(=O)Nc1cc2c(Nc3ccc(F)c(Cl)c3)ncnc2cc1O[C@H]1CCOC1` [Afatinib (BIBW2992) Dimaleate], the cell viability is 29.3 ± 2.4%. As to `CC(=O)[C@]1(O)Cc2c(O)c3c(c(O)c2[C@@H](O[C@H]2C[C@H](N)[C@H](O)[C@H](C)O2)C1)C(=O)c1ccccc1C3=O` [Idarubicin HCl], the cell viability amounted to 4.26 ± 0.73%. Then `COc1cc(Nc2ncc(F)c(Nc3ccc4c(n3)N(COP(=O)(O)O)C(=O)C(C)(C)O4)n2)cc(OC)c1OC` [Fostamatinib (R788)], with 4.92 ± 3.4%; and `Nc1nc2[nH]cc(CCc3ccc(C(=O)N[C@@H](CCC(=O)O)C(=O)O)cc3)c2c(=O)[nH]1` [Pemetrexed Disodium Hydrate], with 101 ± 18%. Then `CN(CCOc1ccc(CC2SC(=O)NC2=O)cc1)c1ccccn1` (stereo unspecified) [Rosiglitazone], with 101 ± 3.3%. Then `COc1cc(N2CCC(N3CCN(C)CC3)CC2)ccc1Nc1ncc(Cl)c(Nc2ccccc2S(=O)(=O)C(C)C)n1`, with 38.3 ± 2.1%. As for `NC(=O)NO` [Hydroxyurea], the cell viability turned out to be 136 ± 8.1%. Then `Cc1ccc(NC(=O)c2ccc(CN3CCN(C)CC3)cc2)cc1Nc1nccc(-c2cccnc2)n1` [Imatinib Mesylate (STI571)], with 75.2 ± 4.4%; and `COc1cc2c(Oc3ccc4[nH]c(C)cc4c3F)ncnc2cc1OCCCN1CCCC1` [Cediranib (AZD2171)], with 22.4 ± 14%. Then `Nc1nc(F)nc2c1ncn2[C@@H]1O[C@H](CO)[C@@H](O)[C@@H]1O` [Fludarabine], with 114 ± 29%; and `Oc1ncnc2[nH]ncc12` [Allopurinol], with 123 ± 13%; and `CCN(CC)CCNC(=O)c1c(C)[nH]c(/C=C2\C(=O)Nc3ccc(F)cc32)c1C` [Sunitinib Malate], with 50.6 ± 16%. On to `Cc1ccc(NC(=O)c2ccc(CN3CCN(C)CC3)cc2)cc1Nc1nccc(-c2cccnc2)n1` [Imatinib (STI571)], for which the cell viability was 92.3 ± 6.7%.

These data come from the supplement of paper PMC8877412.
